NIH3T3 tox – cytotoxic compounds in NIH 3T3 cells; Potency, µM (top dose mostly 96.7 µM), usual class: inhibitors; hit rate 4.3% among 94,000; NIH 3T3 viability, CellTiter-Glo ATP luminescence, 48-72 h; note: nearly all actives have a fitted effect of over 55% in size
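Cytotoxicity is measured as loss of cellular ATP: NIH 3T3 cells (400/well) are exposed to compound for 48 or 72 hr at 37 °C, then CellTiter-Glo luminescence is imaged after 10 min at room temperature.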
IP6K1 inhibitor – inhibitors of human IP6K1 | activity change, % (series mostly up to about 58 µM) | hit rate 0.81% among 140,000 | IP6K1 kinase, ADP-Glo luminescence, 2 h; hits give low values; in the data active = activity change below about -25%
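ADP-Glo luminescence measures ADP made by human IP6K1 during a 2 h RT reaction with ATP/IP6 (mix at 1.3 mM/130 uM); top library doses 57.5 and 19.1 uM final.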
SNCA viab count – cell viability loss counter-screen | Potency, µM (top dose mostly 57.1 µM), usual class: cytotoxic | AID 1671193 | hit rate 0.12% among 150,000 | HEK-293-SNCA-luc viability, GF-AFC fluorescence, 24 h; note: nearly all actives have a fitted effect of over 30% in size
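Cytotoxicity counterscreen: after 24 h compound treatment of genome-edited SNCA-luciferase HEK-293 cells, live-cell protease substrate GF-AFC read by fluorescence after 30 min; activity scaled between DMSO (0%) and medium-only (-100%), curves Hill-fitted.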
Luciferase inh – blocks purified firefly luciferase enzyme activity; P08659; purified P. pyralis luciferase, luminescence, biochemical; Potency, µM (top dose mostly 115 µM), most hits filed as inhibitors; hit rate 2.5% among 76,000; AID 1347043; note: nearly all actives have a fitted effect of over 65% in size
Target sequence (P08659 whole entry, looked up): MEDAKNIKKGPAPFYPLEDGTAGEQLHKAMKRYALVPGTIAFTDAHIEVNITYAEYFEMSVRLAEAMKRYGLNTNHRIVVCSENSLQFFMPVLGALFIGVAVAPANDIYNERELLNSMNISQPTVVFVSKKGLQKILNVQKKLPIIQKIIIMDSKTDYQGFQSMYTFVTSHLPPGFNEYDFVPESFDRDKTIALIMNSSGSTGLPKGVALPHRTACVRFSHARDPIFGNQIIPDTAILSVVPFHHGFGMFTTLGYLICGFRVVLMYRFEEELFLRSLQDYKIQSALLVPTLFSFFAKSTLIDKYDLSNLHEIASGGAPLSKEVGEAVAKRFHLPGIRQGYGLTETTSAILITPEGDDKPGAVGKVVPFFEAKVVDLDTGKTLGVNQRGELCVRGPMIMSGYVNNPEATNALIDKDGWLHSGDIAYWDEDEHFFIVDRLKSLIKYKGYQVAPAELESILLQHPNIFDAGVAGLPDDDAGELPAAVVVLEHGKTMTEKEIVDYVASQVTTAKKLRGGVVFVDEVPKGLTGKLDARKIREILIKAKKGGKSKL
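FLuc 10nM, D-luciferin 10uM, ATP 10uM, Mg acetate 10mM, Tris acetate pH 7.5, Tween/BSA; cpd qHTS; enzyme added last; CCD luminescence.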
SNCA expr inh – reduces expression of the alpha-synuclein gene | Potency, µM (series often up to 57.2 µM), most hits filed as inhibitors | HEK-293 SNCA-luciferase knock-in, luminescence, 24 h | AID 1671194 | hit rate 0.17% among 140,000; note: nearly all actives have a fitted effect of over 45% in size
HEK cytotox – cytotoxic compounds in HEK 293 cells; HEK 293 viability, ATP luminescence (CellTiter-Glo), 48-72 h; Potency, µM (doses to about 115 µM), usual class: inhibitors; hit rate 6.6% among 94,000; note: nearly all actives have a fitted effect of over 60% in size
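250 HEK 293 cells/well; compound by pintool; incubated 48 or 72 hr at 37 degree Celsius; CellTiter-Glo added, 10 min RT, luminescence imaged.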
Large screens that a line does not name were inactive. Only some compounds are listed: those with a hit (about 7.3% of all), similar ones and a draw of the others. Unless noted, calls come from the whole dose curve; as a rule, active = well fitted curve in the direction sought with a large enough effect; inconclusive = small, poorly fitted or top-dose-only effect, or another doubt; inactive = no such curve, though single readings can be large; an effect the other way counts as inactive or inconclusive.

Cc1ccccc1CN1Cc2nc(Nc3ccccc3)ccc2OCC1=O	NIH3T3 tox inconclusive, SNCA viab count inconclusive, HEK cytotox 71µM
COc1cccc(-c2nc3c([nH]2)CN(c2cc(C4CC4)ncn2)CC3)c1	NIH3T3 tox inconclusive, SNCA viab count inconclusive, Luciferase inh 25µM, HEK cytotox 35µM
O=C(Nc1noc2ccccc12)c1cccc(F)c1	none (no result: NIH3T3 tox, Luciferase inh, HEK cytotox)
CCOc1ccc(NC(=O)Cn2ccn3nc4c(c3c2=O)CC(C)CC4)cc1 (configuration not stated)	NIH3T3 tox 32µM, SNCA viab count inconclusive, SNCA expr inh inconclusive, HEK cytotox 40µM
Cc1ccccc1C(=O)N1CCCC(C(=O)N2CCC(c3nc4ccncc4[nH]3)C2)C1 (configuration not stated)	none (no result: Luciferase inh)
CCOC(=O)C1CCN(C(=O)c2ccc3nc(-c4cccc(C)n4)oc3c2)CC1	none (no result: Luciferase inh)
COc1cc(CNC(=O)C23CCC=C2N(C2CCCC2)C(=O)CC3)cc(OC)c1 (configuration not stated)	none (no result: Luciferase inh)
COC1CN(c2cccc(F)c2)C12CCN(C(=O)COc1ccccc1)CC2 (configuration not stated)	NIH3T3 tox inconclusive, HEK cytotox 89µM
COc1cc(Cl)c(CN2C[C@H](NC(C)=O)[C@@H](C3CC3)C2)c(OC)c1	none
Nc1ncccc1CN1CCc2ncc(C(=O)NCc3ccccc3)n2CC1	NIH3T3 tox inconclusive, HEK cytotox inconclusive
COc1ccc2[nH]c(C[C@@H]3C[C@@H](C(C)C)[C@H](CNC(=O)Cn4cnnn4)C=C3C)nc2n1	NIH3T3 tox inconclusive, HEK cytotox inconclusive
CN(C(=O)c1ccc(Cl)nc1)C1CCc2ccccc21 (configuration not stated)	HEK cytotox inconclusive
O=C(NCc1ccncc1)c1cc(C2CC2)nc2c1c(C1CCCN1)nn2-c1ccccc1 (configuration not stated)	NIH3T3 tox 20µM, SNCA expr inh inconclusive, HEK cytotox 44.7µM (no result: Luciferase inh)
Cc1ccc(S(=O)(=O)Nc2ccc(C)n(CC(=O)NC(C)c3ccccc3)c2=O)cc1 (configuration not stated)	none
CCCc1noc(-c2cn(C3CCN(C(=O)c4ccc(OCC)cc4)CC3)nn2)n1	NIH3T3 tox inconclusive, SNCA expr inh inconclusive
O[C@@H]1CC(CNCC2CCCC2)(COc2cccnc2)C[C@@H]1O (some centres not stated)	none
O=C(NCCc1ccc(Cl)cc1)c1cc(-c2cccs2)c2cccn2n1	NIH3T3 tox inconclusive, HEK cytotox 45µM (no result: Luciferase inh)
Cc1ccc(NC(=O)Nc2cccc(-c3ccc(N4CCOCC4)nn3)c2)cc1	Luciferase inh 0.63µM, HEK cytotox inconclusive
COc1cccc(C(=O)NC2CCN(Cc3cccc(-c4cccs4)c3)CC2)c1	NIH3T3 tox inconclusive, SNCA expr inh inconclusive, HEK cytotox inconclusive (no result: Luciferase inh)
COc1ccccc1C(=O)N1CC(Oc2ccc(-c3nc(-c4ccccc4)no3)cc2)C1	NIH3T3 tox inconclusive, HEK cytotox inconclusive
CCCCN(C)C(=O)CSc1nc2ccccc2nc1Cc1ccc(C)cc1	SNCA viab count inconclusive, SNCA expr inh 14µM (no result: NIH3T3 tox, Luciferase inh, HEK cytotox)
OCc1ccc(-c2ccc3nnc(-c4ccccn4)n3n2)cc1	NIH3T3 tox 89µM
COc1ccc(-c2cnc3[nH]cc(CC(=O)NCc4cccnc4)c3c2)cn1	NIH3T3 tox 79µM, Luciferase inh inconclusive, HEK cytotox inconclusive
Cc1noc(C)c1-c1cc2c(c(-c3ccccc3Oc3ccccc3)c1)C(=O)N(C)C2	NIH3T3 tox 13µM, SNCA viab count inconclusive, HEK cytotox inconclusive
COc1ccccc1C(O)c1nc(Nc2ccc(Cl)cc2)n[nH]1 (configuration not stated)	NIH3T3 tox inconclusive, HEK cytotox inconclusive
Cc1ccccc1C(=O)N1CCC[C@@H]1C(=O)N1CCCC(c2nc3ccncc3[nH]2)C1 (some centres not stated)	none (no result: Luciferase inh)
CN1C(=O)C2(CCN(C(=O)c3ccn(C(C)(C)C)c3)CC2)c2ccccc21	HEK cytotox inconclusive
O=C(Cc1ccc(O)cc1)N1CC(CNc2ccccc2)C2(C1)CN(c1ccccc1)C2 (configuration not stated)	NIH3T3 tox 31.6µM, SNCA expr inh inconclusive, HEK cytotox 50.1µM
CN1CCN([C@@H]2[C@H](O)[C@H](CO)O[C@@H]2CN(Cc2ccc(Cl)cc2)Cc2cccc(Cl)c2)CC1	NIH3T3 tox 28µM, SNCA viab count inconclusive, SNCA expr inh inconclusive, HEK cytotox inconclusive
O=c1ccc2ccc(O)c(O)c2o1	SNCA viab count inconclusive (no result: NIH3T3 tox, IP6K1 inhibitor, Luciferase inh, HEK cytotox)
N#Cc1cccnc1-c1ccc(C(=O)N2CCC(NC(=O)c3ccc(C(F)(F)F)cc3)CC2)cc1	NIH3T3 tox inconclusive, HEK cytotox inconclusive (no result: Luciferase inh)
COc1ccc(-c2cc(N3CCC(NC(=O)COc4ccccc4C)CC3)n[nH]2)cc1	NIH3T3 tox 25µM, SNCA viab count inconclusive, SNCA expr inh inconclusive, HEK cytotox inconclusive
O=C(Cc1ccc(F)cc1)N1CCN(c2nccc(Nc3ccccc3F)n2)CC1	NIH3T3 tox 17.8µM, SNCA expr inh inconclusive, HEK cytotox 17.8µM (no result: Luciferase inh)
COc1ccccc1-c1ccc(C(=O)N2CCC(C(=O)NCCc3ccc(F)cc3)CC2)cc1	NIH3T3 tox inconclusive, HEK cytotox inconclusive (no result: Luciferase inh)
Cn1cc(CN2CCCC(C(=O)N3CCOCC3)C2)c(-c2ccc(C3CCCCC3)cc2)n1 (configuration not stated)	none
O=C(NCCc1ccccc1)c1ccc2oc(-c3ccncc3)nc2c1	none (no result: Luciferase inh)
O=C(c1ccc(Cl)cc1)N1CCC2(C1)C(=O)N(CCc1ccccc1)c1ccccc12 (configuration not stated)	NIH3T3 tox inconclusive, SNCA expr inh inconclusive, HEK cytotox inconclusive (no result: Luciferase inh)
CCCCCCCCCCCCCCCCCC(=O)O	none (no result: NIH3T3 tox, Luciferase inh, HEK cytotox)
Cc1noc2c(-c3cccc(O)c3)cc(-c3ccccc3)nc12	NIH3T3 tox 28µM, SNCA expr inh inconclusive, HEK cytotox 50µM
O=C(NCC1CC1)c1ccc2nc(-c3ccncc3)oc2c1	none (no result: Luciferase inh)
Cc1nn(-c2ccccc2)c2c1C(C(C)C)N(C1CN(C(=O)Cc3ccccc3)C1)C2=O (configuration not stated)	NIH3T3 tox inconclusive, HEK cytotox 50µM (no result: SNCA viab count, Luciferase inh, SNCA expr inh)
Cn1nc(C(=O)NC2CCCc3c2[nH]c2ccccc32)c2ccccc2c1=O (configuration not stated)	NIH3T3 tox inconclusive, HEK cytotox 35µM
CN(C(=O)c1cccc(Cl)c1)C1CCCc2ccccc21 (configuration not stated)	NIH3T3 tox inconclusive, HEK cytotox 71µM
COCc1cccc(-c2n[nH]c3c2CC(=O)N(Cc2ccc(OC)cc2)C3)c1	NIH3T3 tox 25µM, SNCA expr inh inconclusive, HEK cytotox inconclusive
CC1CCN(CC2CCCCCN2C(=O)NCc2ccc(F)cc2)CC1 (configuration not stated)	none
COc1ccccc1Nc1ccnc(N2CCC(NC(=O)C(C)C)CC2)n1	NIH3T3 tox inconclusive, SNCA viab count inconclusive, HEK cytotox inconclusive (no result: Luciferase inh)
CC(C)CN[C@H]1CO[C@H]2[C@@H]1OC[C@@H]2Nc1nccc(-c2cccs2)n1	NIH3T3 tox inconclusive, HEK cytotox inconclusive
Cc1ccn2c(Nc3ccc(C(C)C)cc3)c(-c3cccnc3)nc2c1	SNCA expr inh inconclusive (no result: NIH3T3 tox, Luciferase inh, HEK cytotox)
COc1cccc(-c2ccc(CN3CCCC3C(=O)NCc3ccc(C(F)(F)F)cc3)cc2)c1 (configuration not stated)	NIH3T3 tox inconclusive, SNCA expr inh inconclusive, HEK cytotox 35µM (no result: Luciferase inh)

Bioassay records: PubChem BioAssay, National Center for Advancing Translational Sciences (NCATS)
